Data on four molecules can be found in PubChem BioAssay (EPA / NIEHS).

The source made the active and inactive calls. Rule for the calls: active = hit-call score of the fitted dose curve at least 0.9, where 1 is the maximum; inactive = score below 0.9.

Read-out in experiment [1]: TIMP metallopeptidase inhibitor 1 (TIMP1), TIMP1 (gene 7076)
The experiment can be described thus: BSK_hDFCGF_TIMP1: BioMAP Diversity Plus: hDFCGF Assay for TIMP metallopeptidase inhibitor 1 (TIMP1) Biomarker Activity (AID 2283062). To be noted: primary human foreskin fibroblasts; actives raise or lower the signal. The method in brief: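 ELISA readout of TIMP-1 from human dermal foreskin fibroblast cultures 24 h post-dosing. Curves were fitted in both directions against DMSO baseline, with SRB total-protein staining in parallel cultures as a cytotoxicity check.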

Read-out in experiment [2]: Monokine induced gamma interferon (MIG), CXCL9 (gene 4283)
Description: BSK_hDFCGF_MIG: BioMAP Diversity Plus: hDFCGF Assay for Monokine induced gamma interferon (MIG) Biomarker Activity (AID 2283063). To be noted: primary human foreskin fibroblasts; actives raise or lower the signal. The procedure, abridged: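 Fibroblasts (human foreskin, primary) dosed, 24 h, MIG by ELISA; fit bidirectional vs DMSO.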

Read-out in experiment [3]: Matrix Metallopeptidase 1 (MMP1), MMP1 (gene 4312)
Description: BSK_hDFCGF_MMP1: BioMAP Diversity Plus: hDFCGF Assay for Matrix Metallopeptidase 1 (MMP1) Biomarker Activity (AID 2283064). To be noted: primary human foreskin fibroblasts; actives raise or lower the signal. The procedure, abridged:
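Primary human foreskin fibroblasts exposed to chemicals for 24 h; MMP1 measured by ELISA. Cytotoxicity tracked by SRB staining in parallel cultures; bidirectional fit relative to DMSO.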

Read-out in experiment [4]: Plasminogen activator inhibitor-1 (PAI1), SERPINE1 (gene 5054)
The experiment can be described thus: BSK_hDFCGF_PAI1: BioMAP Diversity Plus: hDFCGF Assay for Plasminogen activator inhibitor-1 (PAI1) Biomarker Activity (AID 2283066). To be noted: primary human foreskin fibroblasts; actives raise or lower the signal. The method in brief: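 Primary dermal fibroblasts (human foreskin), hDFCGF system; compound 24 h; PAI-1 by ELISA; bidirectional fit vs DMSO control.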

Read-out in experiment [5]: Intercellular Adhesion Molecule 1 (ICAM1), ICAM1 (gene 3383)
The experiment can be described thus: BSK_KF3CT_ICAM1: BioMAP Diversity Plus: KF3CT Assay for Intercellular Adhesion Molecule 1 (ICAM1) Biomarker Activity (AID 2283067). To be noted: primary human keratinocytes with fibroblasts; actives raise or lower the signal. The method in brief: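 ELISA readout of ICAM-1; KF3CT human skin co-culture (keratinocytes + foreskin fibroblasts), 24 h post-dose; gain/loss fit vs DMSO baseline.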

Read-out in experiment [6]: Interferon-gamma inducible Protein 10 (IP10), CXCL10 (gene 3627)
Description: BSK_KF3CT_IP10: BioMAP Diversity Plus: KF3CT Assay for Interferon-gamma inducible Protein 10 (IP10) Biomarker Activity (AID 2283068). To be noted: primary human keratinocytes with fibroblasts; actives raise or lower the signal. The procedure, abridged: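 ELISA read-out of IP-10 after 24 h chemical dosing of human skin primary co-culture (keratinocytes, foreskin fibroblasts). Gain or loss of signal relative to DMSO, bidirectional curve fit.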

A short description of experiment [7]: BSK_KF3CT_SRB: Viability Assessment in the BioMAP Diversity Plus: KF3CT Assay (AID 2283069).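 Note: total protein by sulforhodamine B staining as a cytotoxicity measure; read 24 h after compound addition; fitted for both signal gain and loss against DMSO baseline.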 As to conditions: primary human keratinocytes with fibroblasts. The procedure, abridged:
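Human keratinocyte and foreskin fibroblast co-culture exposed to chemical for 24 h. Total protein measured in parallel cultures by 0.1% sulforhodamine B staining after 10% TCA fixation, read at 560 nm; bidirectional fit relative to DMSO.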

Read-out in experiment [8]: Interleukin-1 alpha (IL1a), IL1A (gene 3552)
Description: BSK_KF3CT_IL1a: BioMAP Diversity Plus: KF3CT Assay for Interleukin-1 alpha (IL1a) Biomarker Activity (AID 2283070). To be noted: primary human keratinocytes with fibroblasts; actives raise or lower the signal. The procedure, abridged: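 Primary human keratinocyte plus foreskin fibroblast co-culture, dosed and measured at 24 h in 96-well plates. IL-1a level quantified by ELISA; bidirectional fit relative to DMSO.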

Read-out in experiment [9]: TIMP metallopeptidase inhibitor 2 (TIMP2), TIMP2 (gene 7077)
The experiment can be described thus: BSK_KF3CT_TIMP2: BioMAP Diversity Plus: KF3CT Assay for TIMP metallopeptidase inhibitor 2 (TIMP2) Biomarker Activity (AID 2283071). As to conditions: primary human keratinocytes with fibroblasts; actives raise or lower the signal. The method in brief:
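Cells: human keratinocytes co-cultured with foreskin fibroblasts. Treat with chemical, 24 h. Measure TIMP-2 by ELISA; fit curves bidirectionally vs DMSO baseline.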

Read-out in experiment [10]: C-C motif chemokine 2 (Homo sapiens) (UniProt P13500)
Description: BSK_KF3CT_MCP1: BioMAP Diversity Plus: KF3CT Assay for Monocyte Chemoattractant Protein 1 (MCP1/CCL2) Biomarker Activity (AID 2283073). As to conditions: primary human keratinocytes with fibroblasts; actives raise or lower the signal. The procedure, abridged:
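KF3CT skin co-culture (keratinocytes/foreskin fibroblasts), 24 h post-dose; MCP-1 by ELISA; gain/loss of signal fit bidirectionally vs DMSO baseline.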

Read-out in experiment [11]: Matrix Metallopeptidase 9 (MMP9), MMP9 (gene 4318)
Description: BSK_KF3CT_MMP9: BioMAP Diversity Plus: KF3CT Assay for Matrix Metallopeptidase 9 (MMP9) Biomarker Activity (AID 2283074).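 For AC50: MMP9 protein level quantified by ELISA in the co-culture.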 As to conditions: primary human keratinocytes with fibroblasts; actives raise or lower the signal. The method in brief:
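Human keratinocyte and foreskin fibroblast co-culture exposed to chemicals for 24 h; MMP9 biomarker measured by ELISA, bidirectional fitting relative to DMSO; cytotoxicity tracked by SRB total protein staining in parallel cultures.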

Read-out in experiment [12]: urokinase plasminogen activator (uPA), PLAU (gene 5328)
Description: BSK_KF3CT_uPA: BioMAP Diversity Plus: KF3CT Assay for urokinase plasminogen activator (uPA) Biomarker Activity (AID 2283075). As to conditions: primary human keratinocytes with fibroblasts; actives raise or lower the signal. The method in brief:
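Primary human keratinocyte/foreskin fibroblast co-culture exposed to chemical; uPA measured by ELISA at 24 h. Bidirectional fit versus DMSO, with parallel SRB total-protein staining for cytotoxicity.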

Read-out in a further experiment: CD40, CD40 (gene 958)
The experiment can be described thus: BSK_LPS_CD40: BioMAP Diversity Plus: LPS Assay for CD40 Biomarker Activity (AID 2283076). To be noted: primary human HUVEC with PBMC; actives raise or lower the signal. The procedure, abridged:
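ELISA readout of CD40 in HUVEC/PBMC co-culture (BSK_LPS system), 24 h post-dosing; bidirectional curve fit, DMSO baseline; parallel SRB total-protein staining for cytotoxicity.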

Read-out in experiment [13]: E-selectin (Homo sapiens) (UniProt P16581)
The experiment can be described thus: BSK_LPS_Eselectin: BioMAP Diversity Plus: LPS Assay for Eselectin Biomarker Activity (AID 2283077). As to conditions: primary human HUVEC with PBMC; actives raise or lower the signal. The method in brief:
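ELISA readout of E-selectin, 24 h post-dose, HUVEC + PBMC co-culture (LPS system). Gain or loss of signal vs DMSO baseline, bidirectional fit.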

Read-out in experiment [14]: Interleukin-8 (IL8), CXCL8 (gene 3576)
Description: BSK_LPS_IL8: BioMAP Diversity Plus: LPS Assay for Interleukin-8 (IL8) Biomarker Activity (AID 2283078). To be noted: primary human HUVEC with PBMC; actives raise or lower the signal. The procedure, abridged: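 HUVEC + PBMC co-culture, LPS-activated; test chemicals dosed, IL-8 read by ELISA at 24 h. Bidirectional curve fit vs DMSO baseline (gain or loss of signal).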

Experiment [15] in a line: BSK_LPS_SRB: Viability Assessment in the BioMAP Diversity Plus: LPS Assay (AID 2283079).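 Note: total protein by sulforhodamine B absorbance as a cytotoxicity measure; measured one day after compound addition; fitted in both directions against DMSO so loss or gain of signal counts.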 As to conditions: primary human HUVEC with PBMC. The method in brief:
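HUVEC + PBMC co-culture, LPS-stimulated; compound 24 h. 10% TCA fix, 0.1% SRB stain, A560. Bidirectional fit vs DMSO.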

Read-out in experiment [16]: Interleukin-1 alpha (IL1a), IL1A (gene 3552)
The experiment can be described thus: BSK_LPS_IL1a: BioMAP Diversity Plus: LPS Assay for Interleukin-1 alpha (IL1a) Biomarker Activity (AID 2283080). To be noted: primary human HUVEC with PBMC; actives raise or lower the signal. The procedure, abridged:
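HUVEC/PBMC co-culture, LPS system; 24 h after dosing; IL-1a by ELISA; gain or loss of signal fitted bidirectionally vs DMSO baseline.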

Read-out in experiment [17]: Monocyte Chemoattractant Protein-1 (MCP1), CCL2 (gene 6347)
The experiment can be described thus: BSK_LPS_MCP1: BioMAP Diversity Plus: LPS Assay for Monocyte Chemoattractant Protein-1 (MCP1) Biomarker Activity (AID 2283081).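 For AC50: secreted MCP-1 protein quantified by ELISA in culture supernatant.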 To be noted: primary human HUVEC with PBMC; actives raise or lower the signal. The method in brief:
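ELISA read-out of MCP-1 after 24 h chemical dosing of a human umbilical vein endothelial cell/peripheral blood mononuclear cell co-culture stimulated with LPS. Gain or loss of signal fitted relative to DMSO controls.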

E-selectin (Homo sapiens), sequence (P16581 whole entry, looked up): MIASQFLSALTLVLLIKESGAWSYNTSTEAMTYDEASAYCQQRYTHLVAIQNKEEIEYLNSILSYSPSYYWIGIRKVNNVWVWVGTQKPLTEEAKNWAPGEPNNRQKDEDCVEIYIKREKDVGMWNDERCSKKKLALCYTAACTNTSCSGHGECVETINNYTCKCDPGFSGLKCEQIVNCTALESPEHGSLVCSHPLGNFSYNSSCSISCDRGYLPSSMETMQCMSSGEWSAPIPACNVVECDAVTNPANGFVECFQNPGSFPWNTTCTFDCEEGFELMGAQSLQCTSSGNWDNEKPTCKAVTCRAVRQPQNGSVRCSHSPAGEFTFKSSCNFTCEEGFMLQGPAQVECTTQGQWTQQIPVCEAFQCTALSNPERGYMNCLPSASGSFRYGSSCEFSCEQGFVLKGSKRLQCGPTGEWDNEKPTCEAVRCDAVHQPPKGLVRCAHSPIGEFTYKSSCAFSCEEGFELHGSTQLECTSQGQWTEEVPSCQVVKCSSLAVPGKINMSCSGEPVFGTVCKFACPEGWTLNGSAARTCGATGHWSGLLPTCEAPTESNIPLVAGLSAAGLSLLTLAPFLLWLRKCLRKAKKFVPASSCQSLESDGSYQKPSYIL

For `CC(C)(c1ccc(O)cc1)c1ccc(O)cc1`, the result in experiment [1], in experiment [2], in [3], in [4], in experiment [5] and in [6] was inactive. The result in experiment [7], in experiment [8], in experiment [9], in experiment [10], in [11] and in [12] was inactive. In addition, the outcome is “inactive” with CD40, CD40 (gene 958); “inactive” in experiment [13]; “inactive” in [14]; “inactive” in [15]; “inactive” in experiment [16]; “inactive” in experiment [17].
For `CCOC(=O)NCCOc1ccc(Oc2ccccc2)cc1`, the outcome in [1], in experiment [2], in [3], in experiment [4], in experiment [5] and in experiment [6] was inactive. The result in [7], in [8], in experiment [9], in experiment [12], in experiment [13] and in [14] was inactive. For the same molecule, the outcome in experiment [16] was inactive. Further, the AC50 in experiment [10] was 4.43 µM (active); in experiment [11], 30.3 µM (active); with CD40, CD40 (gene 958), 8.9 µM (active); in experiment [15], 14.2 µM (active); in experiment [17] it was 14.4 µM (active).
Consider `S=C(S)NCCNC(=S)S.[Mn+2].[S-]C([S-])=NCCN=C([S-])[S-].[Zn+2]`, for which the outcome in [1], in [2], in [3], in experiment [4], in experiment [5] and in experiment [6] was inactive. In addition, the outcome in experiment [7], in experiment [8], in [9], in [10], in experiment [11] and in [12] was inactive. In addition, the outcome with CD40, CD40 (gene 958) was “inactive”; in experiment [13], “inactive”; in experiment [14], “inactive”; in experiment [15] it was “inactive”; in experiment [16], “inactive”; in experiment [17], “inactive”.
As to `CSC(=O)c1cccc2nnsc12`, the result in [1], in experiment [2], in experiment [3], in experiment [4], in experiment [5] and in experiment [6] was inactive. In addition, the result in experiment [7], in [8], in experiment [9], in experiment [10], in [11] and in experiment [12] was inactive. Also, the outcome in the experiment with CD40, CD40 (gene 958) is “inactive”; in experiment [13], “inactive”; in [14], “inactive”; in experiment [15] it was “inactive”; in experiment [16], “inactive”; in [17] it was “inactive”.
